Test results reported in PubChem BioAssay (NCI).
This is part of a sample that, as a whole, favours compounds with a hit. Of some 83,000 tested, about 20% had one in any assay.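 Activity criterion: percent growth below 10, measured after cells in 96-well plates were exposed to a single compound concentration for 48 hours.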 Values without a mark were called inactive. Activity calls are given as the source filed them.

test system: SN12C renal; experiment: NCI-60 one-dose screen, 48 h (100 = growth as untreated, 0 = no growth, -100 = all killed); conditions: 10 µM unless noted
Protocol: Growth inhibition of the SN12C human tumor cell line is measured as a screen for anti-cancer activity. Cells are grown in 96 well plates and exposed to the test compound for 48 hours. Compounds are tested at a single concentration, which is 10^-5 M for most compounds. The reported endpoint is percent growth (GI% or GIPRCNT), where numbers from 0 - 100% represent growth inhibition, and numbers from -100% - 0 represent cell death. For example, a value of 40 represents 60% growth inhibition. A value of 0 means no net growth occurred over the course of the experiment. A value of -40 indicates 40% of cells at the beginning of the experiment died by the end of the experiment. A value of -100 means all cells are dead at the end of the experiment.
NCI-60 Human Tumor Cell Lines Screen was performed using the standard one-dose NCI protocol, which is described in more detail at https://dtp.cancer.gov/discovery_development/nci-60/default.htm.
Compounds with GIPRCNT values below 10 were considered active. Activity score was based on GIPRCNT using the following formula: […]
Score is 0 for GIPRCNT values of 100 or above, 50 for GIPRCNT values of 0, and 100 for GIPRCNT values of -100.

Row | Structure (SMILES) | growth
1 | COc1ccc(Cn2cc3c(c2)-c2oncc2CC3)cc1OC | 38.9%
2 | CCCCCCCCC/C(=N\NC(=O)c1ccncc1)c1ccc(O)c(O)c1O | 25.7%
3 | COc1ccccc1Cn1cc2c(c1)-c1oncc1CC2 | 39%
4 | Cc1ccc(S(=O)(=O)Nc2cccc(Cn3c(=O)[nH]c4ccc(Oc5ncccn5)cc4c3=O)c2)cc1 | 86.5%
5 | CCCCCCCCCCCC(=O)OC(C)C(=O)Nc1ccccc1 (stereo not given) | 93%
6 | CC(=O)Nc1nc(C)c(C(=O)NN)s1 | 95.2%
7 | O=C(OCC1CC2(Cl)C(Cl)=C(Cl)C1(Cl)C2(Cl)Cl)C1C(C(=O)OCC2CC3(Cl)C(Cl)=C(Cl)C2(Cl)C3(Cl)Cl)C2(Cl)C(Cl)=C(Cl)C1(Cl)C2(Cl)Cl (stereo not given) | 105%
8 | CCN(CC)C(=O)C1(C)CCCC2(C)c3cc(OC(C)=O)ccc3CCC12 (stereo not given) | 91.7%
9 | CCCCCSc1ccc2nc(NC(=O)OCC)sc2c1 | 52.5%
10 | C/C(CCC(=O)O)=N/Nc1ccc([N+](=O)[O-])cc1 | 77.1%
11 | CC(C)C(=O)c1ccc(Cl)s1 | 99.3%
12 | COc1ccc(C2=NN(C(=O)c3cc(-c4ccc(C)cc4)nc4ccccc34)C(c3cc(-c4ccccc4)nn3-c3ccccc3)C2)cc1 (stereo not given) | 97.7%
13 | CCCCCCCCCCCCCCCCCC(=O)Nc1ccc(O)cc1 | 75.7%
14 | O=C(Nc1ccc(-n2cc(-c3ccncc3)c(-c3ccc(Cl)c(O)c3)n2)cc1)c1cc(Cl)cc(Cl)c1 | 70.2%
15 | O=c1c(N=Nc2nccs2)c(-c2ccccc2)[nH]n1-c1nc(-c2ccccc2)cs1 | 35%
16 | CC(C)OC(=O)[C@H](C)N[P@@](=O)(OC[C@@]1(C)O[C@@H](n2cc(F)c(N)nc2=O)C[C@@H]1O[P@](=O)(N[C@@H](C)C(=O)OC(C)C)Oc1ccccc1)Oc1ccccc1 | 72.6%
17 | COc1cc(-c2nn(-c3ccc(NC(=O)c4cc(Cl)cc(Cl)c4)cc3)cc2-c2ccncc2)ccc1Cl | 91.9%
18 | Cc1ncc(C(=O)Nc2ccc(CN3CCN(C)CC3)c(C(F)(F)F)c2)cc1C#Cc1cnc(NC2CC2)c2ncccc12 | -85.3% (active)
19 | COc1cc(C(=O)Nc2ccc(N(C)C)cc2)cc(OC)c1OC | 94.2%
20 | O=C(/C=C/c1ccc(Cl)cc1)c1ccc(Cl)cc1 | 102%

Row | Structure (SMILES) | growth
21 | COC(=O)c1cc(=O)nc(N/N=C/c2ccccc2O)s1 | 90.9%
22 | CC1(c2ccc(Br)cc2)NC(=O)NC1=O (stereo not given) | 100%
23 | CCCC(CCC)Oc1ccc(CCCC2=C(O)c3ccccc3C(=O)C2=O)cc1 | 45.5%
24 | Cn1cnc2nc[nH]c2c1=S | 94.8%
25 | CCOC(=O)c1sc(NS(=O)(=O)c2ccccc2)nc1C | 100%
26 | CCOC(=O)c1ccc2n1CCCc1cnc(NC(C)=O)nc1-2 | 102%
27 | NNC(=O)CNc1ccc2ccccc2c1 | 104%
28 | COC(=O)c1cc(O)c2cc3c(cc2c1-c1cc(OC)c(OC)c(OC)c1)OCO3 | 34.1%
29 | CC(C)(CNC1CCCCC1)OC(=O)c1ccccc1 | 95.1%
30 | CCCC(=O)NNc1[nH]c(-c2ccc(OC)cc2)cc1C(=O)OCC | 110%
31 | CC1=NN(c2cccc(Cl)c2)C(=O)/C1=C\c1cn(-c2nc(N3CCOCC3)nc(N3CCOCC3)n2)c2ccccc12 | 104%
32 | CCOC(=O)C1CCCN1C(=O)C1(NC(C)=O)CCCC1 (stereo not given) | 118%
33 | Cc1ccnc2c(NC(C)CCCN)cc(O)c(O)c12 (stereo not given) | 27.2%
34 | COc1cc(OC)c(/C=C/c2ccc3ccccc3[n+]2C)c(OC)c1 | 12.3%
35 | CC(O)c1cc[cH-]c1.[Fe+2].c1cc[cH-]c1 (stereo not given) | 98.9%
36 | Cc1ccccc1-n1c(C)nc2cc(NC(=O)c3ccc(Cl)cc3)ccc2c1=O | 68.6%
37 | O=C(O)c1ccc(Br)nc1 | 98.1%
38 | Nc1cc(N)c2nc(NCCc3ccc(Cl)c(Cl)c3)cnc2c1 | 16.5%
39 | O=C1Nc2ccccc2/C1=C/c1cn(CC(O)Cn2cc(/C=C3\C(=O)Nc4ccccc43)c3ccccc32)c2ccccc12 (stereo not given) | -53.6% (active)
40 | O=C(N/N=C\c1ccc(-c2ccc(Br)cc2)o1)c1cc2oc(-c3cccc(C(F)(F)F)c3)cc2[nH]1 | 107%
